Source: PubChem (The Scripps Research Institute Molecular Screening Center)
This is a sample that favours compounds with a hit; in the whole collection about 0.83% have one here.
NCOA1 inh: inhibitors of human steroid receptor coactivator 1 (SRC1); Q15788; HEK293 GAL4-SRC1 luciferase reporter, luminescence; inhibition, % at 3.6 µM; hit rate 0.12% among 360,000; AID 588354;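 active = inhibition above the campaign mean plus 3 SD, with each screening campaign given its own cutoff, cut at about 60% in these data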;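 also: 0% = DMSO treated cells and 100% = gossypol at 36 µM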
SRC2 inh: human SRC2 (NCOA2) inhibition | HEK293 GAL4-SRC2 luciferase reporter, luminescence | hit rate 0.17% among 370,000 | Q15596 | AID 651957 | inhibition, % at 9 µM;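 active = inhibition above the mean inhibition of all tested compounds plus 3 SD, set per campaign, cut at about 52% in these data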;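 also: 0% = DMSO treated cells and 100% = cells given Gossypol at 36 µM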
Target sequence (Q15596 whole entry, looked up, the tested form may be a part): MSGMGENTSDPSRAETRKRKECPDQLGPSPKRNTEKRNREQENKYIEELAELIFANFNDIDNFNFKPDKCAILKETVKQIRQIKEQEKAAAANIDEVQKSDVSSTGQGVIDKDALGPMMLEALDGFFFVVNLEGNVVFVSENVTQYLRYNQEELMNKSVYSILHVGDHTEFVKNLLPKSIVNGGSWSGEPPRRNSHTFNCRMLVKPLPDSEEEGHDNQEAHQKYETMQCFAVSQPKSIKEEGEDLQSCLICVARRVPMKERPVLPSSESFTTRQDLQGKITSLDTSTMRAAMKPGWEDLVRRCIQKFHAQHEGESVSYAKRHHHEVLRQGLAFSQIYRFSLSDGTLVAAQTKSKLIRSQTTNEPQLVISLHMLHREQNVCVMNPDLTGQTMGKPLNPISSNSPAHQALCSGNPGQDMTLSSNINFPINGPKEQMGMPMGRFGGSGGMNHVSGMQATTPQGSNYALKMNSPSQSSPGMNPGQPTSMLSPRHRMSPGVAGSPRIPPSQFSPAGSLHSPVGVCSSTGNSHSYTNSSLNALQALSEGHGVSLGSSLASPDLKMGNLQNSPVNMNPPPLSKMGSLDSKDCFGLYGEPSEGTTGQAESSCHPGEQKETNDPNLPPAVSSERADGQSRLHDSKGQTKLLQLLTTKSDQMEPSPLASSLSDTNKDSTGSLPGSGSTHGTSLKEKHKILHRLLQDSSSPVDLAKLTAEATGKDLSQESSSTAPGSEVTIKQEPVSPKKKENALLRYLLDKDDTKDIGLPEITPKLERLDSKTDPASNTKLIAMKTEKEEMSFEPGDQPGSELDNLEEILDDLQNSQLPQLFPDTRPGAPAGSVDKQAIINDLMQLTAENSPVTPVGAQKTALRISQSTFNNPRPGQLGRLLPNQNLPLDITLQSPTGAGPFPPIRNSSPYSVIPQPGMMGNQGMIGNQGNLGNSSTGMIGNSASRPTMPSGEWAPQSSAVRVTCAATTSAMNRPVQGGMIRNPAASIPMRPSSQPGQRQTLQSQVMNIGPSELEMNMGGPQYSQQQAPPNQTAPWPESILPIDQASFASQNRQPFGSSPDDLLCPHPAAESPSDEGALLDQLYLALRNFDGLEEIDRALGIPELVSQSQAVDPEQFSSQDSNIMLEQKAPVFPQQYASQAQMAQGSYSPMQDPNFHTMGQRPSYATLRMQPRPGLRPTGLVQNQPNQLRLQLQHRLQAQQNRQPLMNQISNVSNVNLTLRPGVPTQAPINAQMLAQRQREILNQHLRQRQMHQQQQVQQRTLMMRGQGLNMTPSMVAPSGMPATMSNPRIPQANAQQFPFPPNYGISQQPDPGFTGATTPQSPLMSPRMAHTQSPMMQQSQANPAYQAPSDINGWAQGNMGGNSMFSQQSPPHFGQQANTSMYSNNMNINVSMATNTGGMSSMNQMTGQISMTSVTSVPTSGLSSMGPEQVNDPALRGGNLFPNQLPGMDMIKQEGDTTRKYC
COUP-TFII inh: NR2F2 (human) inhibition, primary screen | HEK293T NGFI-A luciferase reporter, luminescence | inhibition, % at 8.6 µM | hit rate 0.7% among 370,000 | AID 686940;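 active = inhibition above a per-plate cutoff, mean inhibition of test wells between control levels plus 3 SD, cut at about 38% in these data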;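 also: cells cotransfected with COUP-TFII expression vector driving the NGFI-A reporter; 0% = median of COUP-TF2 test wells and 100% = reporter-only cells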
LRH-1 inv ag: NR5A2 inverse agonism in reporter assay; HEK293T StAR-luciferase reporter, LRH-1 transfected, 24 h; hit rate 0.13% among 360,000; AID 602396; inhibition, % at 3.6 µM;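 active = inhibition above the mean inhibition of all tested compounds plus 3 SD, cut at about 73% in these data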;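 also: 0% = DMSO wells and 100% = reporter-only cells lacking LRH-1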
NCOA3 inh: inhibitors of human steroid receptor coactivator 3 (SRC3) | hit rate 0.17% among 360,000 | HEK293 GAL4-SRC3 luciferase reporter, luminescence | Q9Y6Q9 | inhibition, % at 3.6 µM;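 active = inhibition above a per-campaign cutoff, the mean of all compounds plus 3 SD, cut at about 60% in these data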;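 also: 0% = DMSO-treated cells and 100% = gossypol-treated cells at 36 µM; higher means less SRC3-driven luciferase light from the GAL4 reporter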
Gal4-VP16 ctr: inhibits VP16 reporter, flagging COUP-TFII antagonist hits. shares compounds with COUP-TFII inh. inhibition, % at 8.5 µM. HEK293 Gal4-VP16 luciferase reporter, luminescence. hit rate 25% among 2,500. AID 687007; in the data active = inhibition above about 13%
COUP-TFII conf: COUP-TFII (NR2F2) inhibition, confirmation assay; hit rate 45% among 2,500; HEK293 NGFI-A luciferase reporter, luminescence; shares compounds with COUP-TFII inh; inhibition, % at 8.5 µM; AID 687008;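 active = mean inhibition over three repeats above a set limit taken from the earlier primary screen, cut at about 38% in these data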;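 also: 100% = cells given the luciferase reporter alone without the COUP-TF2 vector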
Numbers without * were called inactive; . = not tested or not shown.

SMILES	NCOA1 inh	SRC2 inh	COUP-TFII inh	LRH-1 inv ag	NCOA3 inh	Gal4-VP16 ctr	COUP-TFII conf
COC(=O)[C@]12C[C@H](CC(=O)NCCc3ccccc3OC)C(=O)N(Cc3ccco3)C1=C[C@H](C1CCCC1)O[C@@H]2C	.	-7.3	-1.4	.	.	.	.
CCOC(=O)c1ccc(NC(=O)COc2ccc(S(=O)(=O)NC(C)CC)cc2)cc1 (stereo unspecified)	4.3	-1.2	46.8*	15.4	-3.7	-0.2	26.0
Cc1ccc(NC(=S)NNC(=O)CSc2nc3sc4c(c3c(=O)n2-c2ccccc2)CCCC4)cc1	.	-27.1	5.3	.	.	.	.
O=C1CC(c2ccc3c(c2)OCCO3)Oc2ccc([N+](=O)[O-])cc21 (stereo unspecified)	56.7	-1.0	42.1*	42.9	53.0	20.0*	67.3*
O=S(Cc1ccc(Br)cc1)Cc1nnc(SCc2ccc(Br)cc2)n1-c1ccccc1 (stereo unspecified)	10.7	6.9	43.7*	38.2	28.8	-3.7	27.7
COC(=O)c1ccc(S(=O)(=O)N2CCC(NC(=O)CCC3CCCC3)CC2)cc1	.	-64.9	-5.4	.	.	.	.
Cc1c(C(=O)OCC2CCCO2)[nH]c2c1C(=O)CC(c1ccc(N(C)C)cc1)C2 (stereo unspecified)	3.4	15.7	37.5*	17.2	2.5	-15.1	4.9
COC(=O)[C@@]12CCCCC=C1N(CCc1ccc(Cl)cc1)C(=O)[C@H]2CC(=O)NCc1ccc(C)o1	.	0.0	9.0	.	.	.	.
Cc1ccc(-c2c[n+]3c(n2-c2ccccc2)SCC3)cc1	22.1	13.8	64.9*	29.2	42.4	-0.2	24.9
CCOC(=O)c1ccc(NC(=O)C(C)NS(=O)(=O)c2ccc(OC)cc2)cc1 (stereo unspecified)	2.4	-11.7	-1.9	4.5	9.8	.	.
C[C@@H]1CN(C(=O)OC(C)(C)C)CCN1c1ccc(Br)c(C#N)c1	.	31.5	21.7	.	.	.	.
Cc1cc(/C=N/n2cnnc2)c(C)n1-c1ccc(OCc2ccccc2F)cc1	-49.3	-9.8	-6.0	-69.5	-18.0	.	.
CC1CCCC=CC2CC(OC(=O)CN(C)C)CC2C(O)C=CC(=O)O1 (stereo unspecified)	0.1	2.6	51.1*	36.8	51.4	16.5*	16.3
CCOC(=O)[C@@]12CCCC3=C1N(CCC3)C(=O)[C@H]2CC(=O)NCc1ccc(OC)c(OC)c1	.	-7.8	-6.2	.	.	.	.
C=CCN=c1scc(-c2ccc3c(c2)NC(=O)CO3)n1/N=C(\C)c1ccccn1	-2.7	16.5	56.0*	36.4	27.5	12.0	62.5*
COc1ccc(C)cc1Nc1n[n+](-c2ccccc2)c(-c2c(OC)ccc3ccccc23)s1	-7.9	12.6	43.3*	3.1	28.5	2.5	28.4
O=C(NCC(c1ccccc1)c1ccccc1)[C@H](Cc1c[nH]c2ccccc12)NC1(C(=O)NC2CCCCC2)CCCCCC1	.	.	2.1	.	.	.	.
COCCn1c(C)cc(C2=NNC(=NC3CC3)SC2)c1C	88.6*	85.9*	93.9*	86.8*	90.8*	89.2*	109.4*
CCOc1ccc(-n2c(SCC(=O)Nc3ccc4c(c3)c3ccccc3n4CC)nnc2-c2cccnc2)cc1	.	10.8	7.0	.	.	.	.
COc1ccc(C(=O)C2CCN(C(=S)NCCc3ccccc3)CC2)cc1	9.1	-16.5	-4.9	3.7	3.6	.	.
Cn1c(C(=O)N2CCN(c3nc4ccccc4s3)CC2)cc2sccc21	-12.1	9.5	4.1	-2.4	21.2	.	.
CC(=O)Nc1ccc(N/C(N)=N/c2nc(C)cc(C)n2)cc1	-10.9	-3.1	-7.3	23.6	14.9	.	.
Cc1ccc2[nH]c3c(NCc4ccco4)ncnc3c2c1	-40.7	-1.8	46.8*	-61.4	-22.0	-139.1	-24.1
COc1ccc(Cc2noc(CN3CCN(c4ccc(Cl)cn4)CC3)n2)cc1OC	27.2	19.1	41.3*	11.2	38.9	-7.0	13.1
O=C(Nc1cccc(S(=O)(=O)N2CCCCC2)c1)c1ccc(Cl)nc1	11.9	4.6	29.0	13.5	9.3	.	.
SMILES	NCOA1 inh	SRC2 inh	COUP-TFII inh	LRH-1 inv ag	NCOA3 inh	Gal4-VP16 ctr	COUP-TFII conf
COc1ccc(CC(=O)Nc2ccc3c(c2)CCC3)cc1OC	24.8	-5.5	49.6*	23.2	27.2	-3.6	12.0
CC1C/C(=C/c2ccncc2)C(=O)/C(=C/c2ccncc2)C1 (stereo unspecified)	-302.7	74.1*	87.0*	45.5	-24.2	82.2*	96.8*
CC1CCC2C(=O)N(c3ccc(Cc4ccncc4)cc3)C(=O)C2C1 (stereo unspecified)	-13.2	5.0	45.1*	30.9	20.6	5.5	37.1
C=CCN1C(=O)[C@H](CC(=O)N2CCCCC2)[C@@]2(C(=O)OCC)CCCC=C12	.	15.0	-9.1	.	.	.	.
Nc1c(Cl)ncnc1NCc1cccnc1	-8.7	20.2	3.7	-8.1	-17.3	.	.
CC(C)Cc1ccc(C(C)C(=O)Nc2cccnc2)cc1 (stereo unspecified)	10.4	14.3	46.1*	25.8	15.7	2.5	41.4*
COc1cccc(-c2nc(-c3ccccc3)no2)c1	-117.5	-58.5	-63.6	-84.2	-131.9	.	.
CCOC(=O)c1c(C)n(C)c2ccc(O)c(CN3CCN(C)CC3)c12	3.3	-15.9	-7.3	26.1	16.8	.	.
O=C(Nc1ccncc1)c1cccc(S(=O)(=O)N2CCc3ccccc32)c1	26.4	-3.8	60.8*	33.8	16.5	0.0	44.8*
CCOC(=O)c1c(C)[nH]c(C(=O)OCC(=O)Nc2sccc2C(N)=O)c1C	62.1*	21.0	52.2*	-1.3	31.3	-34.5	44.9*
O=C(NC(c1cccnc1)C(F)(F)F)c1cc(COc2ccc3c(c2)CCCC3)on1 (stereo unspecified)	-41.4	-33.5	41.8*	-41.1	-42.9	-74.6	10.3
C#Cc1ccc(NC(=O)C2(C)CCN2C(=O)Cc2ccc(C(C)C)cc2)cc1 (stereo unspecified)	23.7	19.1	56.9*	31.7	9.9	5.6	47.2*
COC(=O)C1=C(C)N(Cc2ccccc2C(F)(F)F)C(=NCc2cc(OC)c(OC)c(OC)c2)NC1c1ccccc1C(F)(F)F (stereo unspecified)	.	-4.9	3.6	.	.	.	.
O=C(c1cc2sccc2n1Cc1ccc(F)cc1)N1CCN(c2nc3ccccc3s2)CC1	9.9	35.6	55.9*	25.3	17.6	4.4	29.4
CCCCCN1CCCCC(NC(=O)C2CCCCC2)C1=O (stereo unspecified)	.	-0.6	9.2	.	.	.	.
CC(=O)Nc1ccc(NC2=C/C(=N/S(=O)(=O)c3cccs3)c3ccccc3C2=O)cc1	-3.9	42.7	50.0*	26.4	80.3*	16.6*	22.8
CCc1c(C)nc2ccc(Br)cc2c1SCCC#N	64.6*	51.1	38.1*	-4.2	64.3*	12.0	24.1
COc1cccc(C2=Cc3ccc(F)cc3C(CC(C)=O)N2c2ccc(-c3cncnc3)cc2)c1 (stereo unspecified)	.	-21.1	-25.4	3.9	.	.	.
COc1cccc(OCc2cc(C(=O)N(Cc3nccn3C)C(C)C)no2)c1	-11.8	-14.9	-2.0	1.4	-12.3	.	.
COC(=O)[C@]12C[C@H](CC(=O)NCC34CC5CC(CC(C5)C3)C4)C(=O)N(Cc3cccc4ccccc34)C1=C[C@H](COCc1ccccc1)O[C@@H]2C	.	1.1	-3.9	.	.	.	.
Cc1ccccc1Cn1cc(COC(=O)N(C)Cc2ccccc2)nn1	.	-4.6	14.1	.	.	.	.
